Test [1] can be described thus: qHTS for Inhibitors of Plasmodium falciparum (GB4) proliferation (AID 504315). Also: nearly all actives have a fitted effect of over 50% in size. Summed up:
(§1)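 Parasite growth measured as SYBR Green DNA fluorescence (ex 485, em 535 nm) after overnight lysis following 72 h culture at 37 °C, 0.3% parasitemia, 2.5% hematocrit. Values normalized against DMSO and 0.29 uM artemisinin controls, with plate-stack correction.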

Test [2] in a line: qHTS for Inhibitors of Plasmodium falciparum (7G8) proliferation (AID 504316). Also: nearly all actives have a fitted effect of over 65% in size. Summed up: as §1
(In general: In qHTS, concentration-response curves come from the screen itself.)

Test [3] in a line: qHTS for Inhibitors of Plasmodium falciparum (HB3) proliferation (AID 504318). Also: nearly all actives have a fitted effect of over 60% in size. A digest of the protocol:
as §1

The nature of test [4]: qHTS for Inhibitors of Plasmodium falciparum (CP250) proliferation (AID 504320). Summed up: as §1

Records with an inconclusive call do not appear. Values without a mark were called inactive. Activity calls are given as the source filed them. Calls follow the shape of the dose curve; as a rule, active = well fitted curve in the direction sought with a large enough effect; inconclusive = small, poorly fitted or top-dose-only effect, or another doubt; inactive = no such curve, though single readings can be large; an effect the other way counts as inactive or inconclusive.
Potency is read from the fitted curve at half-maximal effect.

With `COC(=O)C1=C(C(=O)OC)[C@@H]2N(Cc3ccccc3)c3ccccc3[C@@]23C[C@@H](C(=O)OC)N(S(=O)(=O)c2ccc4c(c2)OCCN4C)C3=N1`, the Potency in test [1] is 1.51 µM (active); in test [2] it was 1.9 µM (active); in test [3] it was 1.2 µM (active); in test [4], 1.51 µM (active).

Take `C=CCOC(=O)N[C@H](C(C(=O)OC)=C(C)NCc1ccccc1)c1ccc(C)cc1`: the Potency result in test [1], in test [2], in test [3] and in test [4] was “inactive” in each case.

In the case of `CCCCc1nc2c(c3c1C[C@H](C)OC3)CN(C(=O)Cc1cccc(OC)c1)CC2`, the Potency entry in test [1], in test [3] and in test [4] was “inactive” throughout.

For `C=CCN1C=C2C(=O)C(C)(OC(=O)c3cccs3)C(=O)C=C2C=C1CCCC(=O)OC` (stereo not given), the Potency entry in test [1], in test [2] and in test [4] was “inactive” in each case.

`CCOC(=O)CN1C(=O)N[C@@H](CCc2ccccc2)C(C(=O)OC)=C1C`: the Potency entry in test [1], in test [2] and in test [4] was “inactive” throughout.

On to `CC#CCN1c2ccccc2[C@]23C[C@@H](C(=O)OC)N(C(=O)CC(C)C)C2=NC(C(=O)OC)=C(C(=O)OC)[C@H]13`, for which the Potency entry in test [1], in test [2], in test [3] and in test [4] was “inactive” throughout.

`COC(=O)C1=C(C(=O)OC)[C@@H]2Nc3ccccc3[C@@]23C[C@@H](C(=O)OC)N(S(=O)(=O)c2cccs2)C3=N1`: the Potency result in test [1], in test [2] and in test [4] was “inactive” each time.

Regarding `COC(=O)CCCC1=CC2=C(c3ccccc3)C(=O)C(C)(OC(=O)C3CCCC3)C(=O)C2=CN1CCc1c[nH]c2ccccc12` (stereo not given), the Potency entry in test [1], in test [2] and in test [4] was “inactive” each time.

Regarding `COc1ccc(-c2nc3c(c4c2C[C@H](c2ccccc2)OC4)CN(C(=O)Cc2cccs2)CC3)c(C)c1`, the Potency entry in test [4] was “inactive”.

On to `C[C@H]1Cc2c(-c3ccccc3)nc3c(c2CO1)CN(C(=O)NCCc1c[nH]c2ccccc12)CC3`, for which the Potency result in test [2] and in test [4] was “inactive” each time.

(Values after PubChem BioAssay (NCATS).)
